The record followed here is PubChem BioAssay (NCATS).

The nature of assay [1]: S16 Schwann cell viability assay (CellTiter-Glo assay) (AID 624031). Note: nearly all actives have a fitted effect of over 70% in size. The method, boiled down:
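This viability control uses native rat S16 Schwann cells grown in DMEM plus 10% FBS. After a 24 h compound treatment at 37 °C, CellTiter-Glo luminescence reports ATP content, scaled against DMSO-treated and cell-free wells.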
For orientation: ATP-based viability assays read luminescence as a measure of living cells.

The test system of a further assay is AA1029. As to the kind of experiment: qHTS profiling for inhibitors of Plasmodium falciparum proliferation (AID 504749). Note: nearly all actives have a fitted effect of over 60% in size. Note: potency is the fitted concentration of half-maximal effect. The note with it: P. falciparum in erythrocytes, SYBR Green DNA, 72 h; series mostly up to 12.8 µM. Summed up: (§1)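 Parasite proliferation within erythrocytes, 72 h exposure. Endpoint: SYBR Green I fluorescence after overnight lysis at room temperature. Controls: 0.29 uM artemisinin, DMSO.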
(In general: In qHTS, concentration-response curves come from the screen itself.)

The subject of another assay is ATS189. Described as above. The settings on record: P. falciparum in erythrocytes, SYBR Green DNA, 72 h; series mostly up to 12.8 µM. The method, boiled down: as §1
In the next assay the test system is CP191. Described as above. The note with it: P. falciparum in erythrocytes, SYBR Green DNA, 72 h; series mostly up to 12.8 µM. The method, boiled down:
as §1

Another assay deals with CP192. The assay is described as above. The settings on record: P. falciparum in erythrocytes, SYBR Green DNA, 72 h; series mostly up to 12.8 µM. The method, boiled down: as §1
Another assay has as its system CP215. Described as above. The settings on record: P. falciparum in erythrocytes, SYBR Green DNA, 72 h; series mostly up to 12.8 µM. The method, boiled down: as §1
In another assay the test system is CP217. The description is as above. The note with it: P. falciparum in erythrocytes, SYBR Green DNA, 72 h; series mostly up to 12.8 µM. The method, boiled down:
as §1

The next assay relates to CP247. The description is as above. The settings on record: P. falciparum in erythrocytes, SYBR Green DNA, 72 h; series mostly up to 12.8 µM. The method, boiled down:
as §1

The next assay relates to CP250. The description is as above. The note with it: P. falciparum in erythrocytes, SYBR Green DNA, 72 h; series mostly up to 12.8 µM. The method, boiled down: as §1
The subject of a further assay is CP260. The description is as above. The note with it: P. falciparum in erythrocytes, SYBR Green DNA, 72 h; series mostly up to 12.8 µM. Summed up:
as §1

A further assay relates to CP265. The assay is described as above. The settings on record: P. falciparum in erythrocytes, SYBR Green DNA, 72 h; series mostly up to 12.8 µM. Summed up:
as §1

In a further assay the test system is CP335. The description is as above. The note with it: P. falciparum in erythrocytes, SYBR Green DNA, 72 h; series mostly up to 12.8 µM. Summed up: as §1
The next assay deals with DFO2036. Described as above. The note with it: P. falciparum in erythrocytes, SYBR Green DNA, 72 h; series mostly up to 12.8 µM. Summed up: as §1
A further assay deals with DIV17. The assay is described as above. The settings on record: P. falciparum in erythrocytes, SYBR Green DNA, 72 h; series mostly up to 12.8 µM. Summed up: as §1
The subject of a further assay is Dd2. The description is as above. The settings on record: P. falciparum in erythrocytes, SYBR Green DNA, 72 h; series mostly up to 12.8 µM. The method, boiled down:
as §1

Another assay concerns ICS. Described as above. The settings on record: P. falciparum in erythrocytes, SYBR Green DNA, 72 h; series mostly up to 12.8 µM. The method, boiled down: as §1
The next assay relates to P93_24. Described as above. The settings on record: P. falciparum in erythrocytes, SYBR Green DNA, 72 h; series mostly up to 12.8 µM. Summed up:
as §1

The next assay relates to P94_40. Described as above. The settings on record: P. falciparum in erythrocytes, SYBR Green DNA, 72 h; series mostly up to 12.8 µM. Summed up: as §1
The subject of another assay is TAB113. The assay is described as above. The settings on record: P. falciparum in erythrocytes, SYBR Green DNA, 72 h; series mostly up to 12.8 µM. The method, boiled down: as §1
Another assay concerns W2. Described as above. The note with it: P. falciparum in erythrocytes, SYBR Green DNA, 72 h; series mostly up to 12.8 µM. Summed up:
as §1

Inconclusive results are not listed. Activity calls are given as the source filed them. Calls come from the whole dose curve; as a rule, active = well fitted curve in the direction sought with a large enough effect; inconclusive = small, poorly fitted or top-dose-only effect, or another doubt; inactive = no such curve, though single readings can be large; an effect the other way counts as inactive or inconclusive.

For the compound `CC1(C)SC2C(N3C(=O)C(c4ccccc4)NC3(C)C)C(=O)N2C1C(=O)O` (stereo not drawn), the call in assay [1] was inactive. For the same compound, the Potency entry with AA1029, in the assay with ATS189, with CP191, with CP192, with CP215 and in the assay on CP217 was “inactive” each time. The Potency result with CP247, in the assay on CP250, with CP260, with CP265, with CP335 and in the assay with DFO2036 was “inactive” in each case. The Potency result with DIV17, in the assay with Dd2, in the assay on ICS, in the assay on P93_24, with P94_40 and with TAB113 was “inactive” each time. For the same compound, in the assay on W2, the Potency entry is “inactive”.

Turning to `NC(C(=O)O)[C@@H]1CC(Cl)=NO1` (stereo partly drawn), the Potency with AA1029 is 1 µM (active); in the assay on ATS189 it was 2.82 µM (active); with CP191, 2.51 µM (active); in the assay on CP192 it was 3.38 µM (active); in the assay with CP215, 3.01 µM (active); with CP217 it was 1.12 µM (active). The Potency was 3.16 µM (active) in the assay on CP247; 2.82 µM (active) with CP250; 0.891 µM (active) with CP260; 3.16 µM (active) in the assay on CP265; 1.2 µM (active) in the assay with CP335; 2 µM (active) with DFO2036. Also, the Potency with DIV17 is 3.38 µM (active); with Dd2, 0.708 µM (active); with ICS it was 0.891 µM (active); in the assay on P93_24, 1 µM (active); with P94_40 it was 1.12 µM (active); in the assay on TAB113, 1 µM (active). The Potency with W2 is 0.849 µM (active).

Turning to `COC1C=CO[C@@]2(C)Oc3c(C)c(O)c4c(O)c(c5c(nc6cc(C)ccn65)c4c3C2=O)NC(=O)/C(C)=C\C=CC(C)C(O)[C@@H](C)C(O)C(C)[C@@H](OC(C)=O)C1C` (stereo partly drawn), the compound was called inactive in [1]. The Potency is 12.6 µM (active) with AA1029; 12.6 µM (active) in the assay on ATS189; 11.2 µM (active) in the assay on CP191; 10.7 µM (active) in the assay with CP192; 13.5 µM (active) with CP215; 10 µM (active) in the assay on CP217. Besides, the Potency with CP247 is 8.91 µM (active); in the assay on CP260 it was 11.2 µM (active); in the assay on CP265, 11.2 µM (active); in the assay on CP335, 13.5 µM (active); in the assay with DIV17, 0.536 µM (active); with Dd2, 12.6 µM (active). The Potency with ICS was 5.01 µM (active); with P93_24, 3.98 µM (active); in the assay on P94_40, 5.01 µM (active); in the assay on TAB113, 12.6 µM (active); with W2, 1.9 µM (active).

On to `COC1C=CO[C@@]2(C)Oc3c(C)c(O)c4c(O)c(c(C=NN5CCN(C)CC5)c(O)c4c3C2=O)NC(=O)/C(C)=C\C=CC(C)C(O)[C@@H](C)C(O)C(C)[C@H](OC(C)=O)C1C` (stereo partly drawn), for which the call in [1] was inactive. Besides, the Potency with AA1029 was 2 µM (active); in the assay on ATS189 it was 1.58 µM (active); in the assay on CP191, 2.82 µM (active); with CP192 it was 4.26 µM (active); with CP215 it was 4.26 µM (active); with CP217, 5.01 µM (active). The Potency is 3.98 µM (active) with CP247; 6.31 µM (active) in the assay with CP250; 1.41 µM (active) with CP260; 5.01 µM (active) with CP265; 0.953 µM (active) with CP335; 3.55 µM (active) with DFO2036. For the same compound, the Potency in the assay on DIV17 is 0.269 µM (active); in the assay with Dd2, 0.251 µM (active); with ICS, 0.0891 µM (active); with P93_24, 0.251 µM (active); in the assay on P94_40 it was 0.282 µM (active); in the assay with TAB113, 0.316 µM (active). The Potency in the assay with W2 was 0.12 µM (active).

Take `CNC1CC(N)[C@H](O)[C@@H](O[C@@H]2OC(CO)C3OC4(OC(C(N)CO)C(O)C(O)C4O)O[C@@H]3[C@H]2O)C1O` (stereo partly drawn): the compound was classed as inactive in assay [1]. The Potency result with AA1029, in the assay with ATS189, with CP191, with CP192, with CP215 and in the assay with CP217 was “inactive” throughout. Besides, the Potency entry in the assay on CP247, in the assay with CP250, in the assay on CP260, in the assay with CP265, in the assay on CP335 and in the assay on DFO2036 was “inactive” in each case. Also, the Potency entry in the assay on DIV17, with Dd2, with ICS, with P93_24, in the assay with P94_40 and with TAB113 was “inactive” each time.

As to `CCOC(=O)C1=CC(OC(CC)CC)C(NC(C)=O)C(N)C1` (stereo not drawn), the Potency result in the assay on AA1029, in the assay on ATS189, in the assay on CP191, in the assay on CP192, in the assay with CP215 and in the assay with CP217 was “inactive” throughout. For the same compound, the Potency result in the assay on CP247, with CP250, with CP260, with CP265, in the assay on CP335 and in the assay on DFO2036 was “inactive” each time. The Potency entry with Dd2, in the assay on P93_24, with P94_40 and in the assay with TAB113 was “inactive” each time. In addition, the Potency in the assay on W2 is 6.75 µM (active).
